# Assay outcomes from PubChem BioAssay.
# Tb PFK inh: T. brucei PFK enzyme inhibition; O15648; Potency, µM (doses to about 57.5 µM), for inactives: at the top dose activity, negative = inhibition, most hits filed as inhibitors; T. brucei PFK, ADP-Glo luminescence; actives 0.17% (n = 330,000);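 further: potency means the concentration at half of the fitted maximal effect; 0% = uninhibited 1x PFK enzyme wells and -100% = no-enzyme wells; nearly all actives have a fitted effect of over 60% in size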
#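 Compounds were pin-transferred as a titration series up to 57 uM into substrate buffer (0.5 mM F6P, 0.1 mM ATP, pH 8.0), then 1.25 nM PFK was added and reactions ran 45 min before ADP-Glo detection.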
# PI5P4K alpha inh: inhibitors of human PI5P4K alpha | P48426 | PI5P4Kalpha enzyme, ADP-Glo luminescence, 60 min; stronger effect = lower value | max response, % | actives 1.2% (n = 330,000) | AID 652105; active means max response of -50% or lower; inconclusive means between -30% and -50%; inactive means -30% or higher; further: value at the top dose of about 77 µM
# Target sequence (P48426 whole entry, looked up): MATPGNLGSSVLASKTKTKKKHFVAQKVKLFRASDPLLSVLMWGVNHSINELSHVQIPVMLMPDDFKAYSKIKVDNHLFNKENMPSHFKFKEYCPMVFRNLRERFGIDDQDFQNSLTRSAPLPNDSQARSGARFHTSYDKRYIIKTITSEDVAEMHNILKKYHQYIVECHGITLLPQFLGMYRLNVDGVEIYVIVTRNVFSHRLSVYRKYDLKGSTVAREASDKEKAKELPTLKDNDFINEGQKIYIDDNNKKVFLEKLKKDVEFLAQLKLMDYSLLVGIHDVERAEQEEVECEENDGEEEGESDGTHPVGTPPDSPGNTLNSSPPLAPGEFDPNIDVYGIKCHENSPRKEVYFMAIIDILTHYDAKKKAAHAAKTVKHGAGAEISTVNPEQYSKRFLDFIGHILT
#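 qHTS, 1536-well: enzyme/substrate mix, compound by pin tool, 5 microM ATP final; RT 60 min; ADP-Glo reagents 1 (45 min) then 2 (30 min); luminescence.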
# Pin1 inh: inhibitors of human Pin1. Q13526. Potency, µM (top dose mostly 115 µM), for inactives: at the top dose activity, negative = inhibition, actives largely listed as inhibitors. Pin1 FP peptide displacement, HiFluor488, 10 min. AID 504891. actives 0.009% (n = 390,000); active means well fitted inhibition curve with a large enough effect in the polarisation, with a control signal flat, not every such curve was filed as active; inconclusive means small, poorly fitted or top-dose-only effect, or effect the other way, or a change in a side signal; inactive means no such curve, though single readings can be large or run the other way; the % refers to the polarisation; further: potency means the concentration at half of the fitted maximal effect
# Target sequence (Q13526 whole entry, looked up): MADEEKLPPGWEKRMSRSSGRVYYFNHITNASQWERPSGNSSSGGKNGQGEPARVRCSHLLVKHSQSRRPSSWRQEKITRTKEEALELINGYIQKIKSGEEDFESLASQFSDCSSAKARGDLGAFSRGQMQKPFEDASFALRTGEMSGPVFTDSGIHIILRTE
# Tb PGK inh: blocks T. brucei phosphoglycerate kinase; P07378; PGK/GAPDH coupled, Kinase-Glo luminescence, 60 min; Potency, µM (series often up to 57.5 µM), for the others: at the top dose activity change, negative = inhibition, most hits filed as inhibitors; actives 0.043% (n = 380,000); AID 602233; further: potency means the concentration at half of the fitted maximal effect; nearly all actives have a fitted effect of over 60% in size
#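 Luminescent ATP detection (Kinase-Glo Plus) follows a 60-minute room-temperature incubation, with wells lacking PGK as controls. Buffer: 100 mM TEA (pH 7.6), 5 mM MgCl2, 0.01% Tween-20. Coupling enzyme GAPDH (100 nM final) supplies unstable 1,3-BPG in-well.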
# PI4K2A inh: inhibitors of human PI4K2A; Q9BTU6; purified PI4K2A, ADP-Glo luminescence, 1 h; stronger effect = lower value; activity change, negative = inhibition, % at 76.9 µM; actives 0.13% (n = 420,000); AID 1346378; in the data active means activity change below about -50%; inconclusive means mostly about -30% to -49%;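 further: -100% = wells without enzyme as full effect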
#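 In this quantitative HTS, ADP production by PI4K2A was quantified luminescently after 1 h at ambient temperature; 100 microM adenosine served as plate-quality control.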
# An asterisk follows results filed as active; i = inactive; ? = inconclusive; . = not tested or not shown. This excerpt belongs to a sample that is enriched for hits. Unless noted, the call rests on the fitted dose curve; in most records, active means well fitted curve in the direction sought with a large enough effect; inconclusive means small, poorly fitted or top-dose-only effect, or another doubt; inactive means no such curve, though single readings can be large; an effect the other way counts as inactive or inconclusive. Unless noted, on the % scale 0 is the no-effect control and ±100 the full control effect.
SMILES,Tb PFK inh,PI5P4K alpha inh,Pin1 inh,Tb PGK inh,PI4K2A inh
Cc1ccc(S(=O)(=O)NNC(=O)C(=O)NNS(=O)(=O)c2ccc(C)cc2)cc1,-11%,6,-8%,-8%,-3
O=C(COc1cccnc1[N+](=O)[O-])Nc1ncc(Cl)cc1Cl,-15%,-71*,?,-18%,-17
NNc1cc([N+](=O)[O-])cc2c1C(=O)N(Cc1ccccc1)S2=O (stereo not given),1%,-66*,?,-8%,-8
COc1cc(/C=N/N2C(=O)CSC2=S)cc(Br)c1O,?,-75*,?,?,-17
NC(=O)c1ccc2c(c1)S(=O)(=O)c1ccccc1C2=O,-17%,-7,-13%,-2%,1
CC(=O)Nc1ccc(S(=O)(=O)Nc2nc3ccccc3nc2Nc2cccc(O)c2)cc1,2%,2,-2%,i,-4
O=c1[nH]c(=O)c2[nH]c(=O)n(-c3ccccc3)c2[nH]1,.,-57*,-19%,6%,-14
Oc1ccc(/C=N/Nc2ccnc3cc(Cl)ccc23)c(O)c1O,0%,-74*,?,-2%,-14
O=C(C[n+]1ccc(CCSc2ccc(F)cc2)cc1)c1ccccc1,?,-53*,?,6%,-18
COc1ccccc1CNC(=O)COC(=O)c1c(C)nn(-c2ccccc2)c1Cl,3%,-1,-1%,1%,-2
Cc1sc2nc(SCC(=O)Nc3ccc(Cl)c(C(=O)O)c3)[nH]c(=O)c2c1C,.,-5,-6%,-3%,5
CCN1CCCC1CN (stereo not given),.,.,.,.,0
CN(C)CCOC(c1ccccc1)c1ccc(Br)cc1 (stereo not given),.,.,.,.,3
CC(=O)Nc1ccc(S(=O)(=O)Nc2nc3ccccc3nc2Nc2ccc(C(=O)O)c(O)c2)cc1,7%,-71*,.,?,-11
CC(C)N=c1scc(-c2cccs2)n1/N=C/c1ccc(O)c(O)c1O,3%,-60*,21%,-13%,-5
N#C/C(=C/c1cn[nH]c1-c1ccc(Br)cc1)C(=O)O,2%,-76*,4%,1%,47
N#C/C(=C\c1ccc(O)c(O)c1)C(=O)N1CCCC1,-23%,-17,-7%,-5%,-2
O=C(NNc1c2ccccc2nc2ccccc12)c1ccccc1O,-3%,-11,?,-11%,-5
O=C1CSC(=S)N1/N=C/c1c(F)cccc1F,0%,-29,-11%,-10%,-2
CNc1oc(Cc2ccccc2)nc1S(=O)(=O)c1ccccc1,-3%,-85*,.,0%,-17
O=c1cc(/N=C/c2coc3cc(Br)ccc3c2=O)[nH]c(=S)[nH]1,15%,-83*,1%,-6%,-3
O=C(CN1C(=O)S/C(=C\c2cccs2)C1=O)Nc1ccc(O)c(C(=O)O)c1,?,-58*,-9%,-2%,2
COc1ccc(C(=O)O/N=C(/C)c2cccs2)cc1,?,-51*,0%,?,-92*
O=C(NCC1CCN(C(=O)c2cccc([N+](=O)[O-])c2)CC1)c1cccc([N+](=O)[O-])c1,0%,6,0%,9%,-1
O=C(O)c1cc(-c2ccc(N3CCOCC3)cc2)nn1-c1ccc(F)cc1,8%,-12,-19%,i,1
SMILES,Tb PFK inh,PI5P4K alpha inh,Pin1 inh,Tb PGK inh,PI4K2A inh
Oc1ccc2ccccc2c1C=Nn1c(-c2n[nH]c3c2CCC3)n[nH]c1=S,.,.,.,.,1
O=C(O)CC(CCc1ccccc1)OC1OC(CO)C(O)C(O)C1O (stereo not given),?,-68*,?,?,?
N#CC1=C(N)n2c(s/c(=C\c3cccs3)c2=O)=C(C#N)C1c1cccs1 (stereo not given),-1%,-56*,?,-13%,-1
Cc1ccc(-c2csc3nc(SCC(=O)Nc4ccc(Cl)c(C(=O)O)c4)[nH]c(=O)c23)cc1,-22%,-78*,-10%,-17%,-7
CN1CCN(CC(=O)Nc2sc3c(c2C(=O)Nc2ccccc2)CCCC3)CC1,0%,-1,1%,4%,-3
N#Cc1nc(Nc2ccc(F)cc2)nc(NC2CCCC2)n1,.,.,-3%,.,.
CCCN(CCC)C(=O)C(CCC(=O)OCCCN1CCN(CCOC(=O)Cc2c(C)n(C(=O)c3ccc(Cl)cc3)c3ccc(OC)cc23)CC1)NC(=O)c1ccccc1 (stereo not given),.,.,.,.,0
Nc1nc(SCC(=O)c2ccc(F)cc2)n[nH]1,-9%,-55*,-14%,-6%,-1
Cc1ccc(NC(=O)CN2C(=O)S/C(=C/c3ccc(-c4cc(C(=O)O)ccc4C)o3)C2=O)cc1C,?,.,?,20µM*,-12
COc1ccc(C(=O)CSc2cc(C)[nH]c(=O)n2)cc1,-15%,-63*,?,-6%,-23
O=C1N=C(N2CCN(c3ccccc3)CC2)S/C1=C\c1cn[nH]c1-c1ccccc1,0%,-51*,24%,-9%,-3
CC(/C=N/n1c(-c2cc(C)[nH]n2)n[nH]c1=S)=C\c1ccco1,-19%,-51*,?,-5%,-1
O=C(NNC(=O)c1ccccc1F)c1cccc(-n2cccc2)c1,?,-68*,.,?,-20
O=S(=O)(c1ccccc1)N1N=C(c2ccccc2)CC1c1ccccc1 (stereo not given),-4%,-11,12%,-8%,2
O=C(O)/C=C\C(=O)Nc1ccc(Oc2ccccc2)cc1,7%,.,4%,3%,4
O=C(Nc1nc(-c2ccco2)c(-c2ccco2)s1)c1c(F)cccc1Cl,-8%,1,19%,i,-14
CC(C)(C)N=Cc1c(O)ccc2oc3c(c12)CCCC3,0%,-2,.,-7%,-7
CCOc1ccc(NC(=O)CN2CCCN(c3ccc(OC)cc3)CC2)cc1,.,.,.,.,-4
COc1cc2nc(Nc3ccc(C)c(C)c3)nc(N)c2cc1OC,6%,?,-2%,-3%,-4
C/C=C\C=C\C(=O)Nc1cccc(C2=NOC3(C2)C[C@@H](C(N)=O)N(C(=O)C(c2ccccc2)c2ccccc2)C3)c1 (stereo not given in full),-11%,-65*,48%,-2%,-2
CCCC1Nc2ccc(C(=O)O)cc2C2C=CCC12 (stereo not given),?,-28,?,?,3
CCCCNc1nc(C#N)nc(Nc2ccccc2)n1,.,.,-10%,.,.
Cc1cc(-c2csc(NCc3ccccc3)n2)c(C)n1C,-4%,-55*,?,8%,?
O=C(OC12CCCN(C1)/C(=C/c1ccncc1)C2)c1ccc(F)cc1 (stereo not given),.,.,.,.,-1
Oc1ccc(/C=N/Nc2ncnc3nc[nH]c23)cc1,?,-66*,17%,?,-52*
